Laboratory results: ChEMBL document CHEMBL3988442, “University of Dundee, Small-Polar-MMV Screening Library” (2021)
About 13,000 (27%) of roughly 48,000 compounds showed an effect of 50% or more. The list shows a part of the results.

tested on: Wolbachia pipientis; assay: Anti-Wolbachia Cell-Based Screen; type: functional; parameters: scale not given: in the data most compounds retested in dose-response had high values; conditions: 5 µM

| SMILES | Percent Effect [%] |
| --- | --- |
| CC(c1cccc(-c2cn(Cc3ccoc3)nn2)c1)N(C)C (configuration not stated) | -9.392 |
| COc1ccc([C@@H]2CN(Cc3ccncc3)C[C@H]2N(C)C)cc1 | 115.9 |
| CSCC1CCN(C(=O)c2ccccc2NCc2cccnc2)C1 (configuration not stated) | 46.56 |
| C[C@@H]1CC[C@@H](C)N1C(=O)c1cc(COc2ccccc2)[nH]n1 | 96.55 |
| Cc1ccc(C(=O)Nc2ccc3c(c2)N(C)CCN(C)C3)c(=O)[nH]1 | 112.4 |
| Cc1ccc(F)cc1C(=O)N1C[C@@H](CN2CCOCC2)[C@@H](CO)C1 | -1.252 |
| Cc1sc2nc(C(F)(F)F)nc(N3CCC(NS(C)(=O)=O)CC3)c2c1C | 11.4 |
| CC(C)CN1CC(C(=O)NCCOc2ccc3c(c2)OCO3)CC1=O (configuration not stated) | 103.1 |
| CN1C[C@@H](F)[C@@H](OCc2nc3ccccc3n2C)C1 | 6.816 |
| Cc1cnn(CC2CCCCN2Cc2nc(-c3ccoc3)no2)c1 (configuration not stated) | 6.468 |
| COCCNC(=O)[C@@H]1CC[C@@H]2[C@@H](CCN2c2ncc(F)cn2)O1.O=C(O)C(F)(F)F | -10.3 |
| Cc1nc(CN2CCN(Cc3nccn3C)CC2)no1 | 1.161 |
| Cl.NC[C@H]1CC[C@H](c2c(C(N)=O)sc3ccccc32)CC1 | 138.4 |
| COCCn1cc2c(n1)C(CNCc1ccco1)OCC2.O=C(O)C(F)(F)F.O=C(O)C(F)(F)F (configuration not stated) | 3.436 |
| O=C(N[C@H]1CN(c2ccncc2)C[C@@H]1C1CC1)C1CCOCC1 | 31.8 |
| COc1ccc2c(c1)CCCC2CC(=O)O (configuration not stated) | -1.038 |
| COCCN1CCC(CN(CC2CCCO2)C(=O)C2CCOCC2)CC1 (configuration not stated) | 95.06 |
| CCc1nc(CC(=O)N2CCC(C(=O)N3CCCCC3)CC2)cs1 | 9.16 |
| O=C(O)C1(n2cccn2)CCN(Cc2nc(-c3ccccc3)no2)CC1 | -13.7 |
| OCCC1CN(c2nc(-c3cccnc3)nc3c2CCNCC3)CCO1 (configuration not stated) | -11.64 |
| CCCc1n[nH]c(C2CN(C(=O)CCCn3cccn3)CCO2)n1 (configuration not stated) | -7.162 |
| O=C(c1cccc(Cl)c1)C1CCCN(c2nnc(C3CCC3)o2)C1 (configuration not stated) | -5.901 |
| NC(=O)CN1CC2(CCC1=O)CCN(Cc1ccccc1F)CC2 | -12.52 |
| CC(Cn1cnc2cn(C)nc2c1=O)Oc1cccnc1 (configuration not stated) | -0.8182 |
| O=C1C(N2CC[C@@H](O)C2)CCCN1Cc1cccc(C(F)(F)F)c1 (some centres not stated) | 107.1 |
| Cc1ncsc1CCC(=O)NCc1csc(N2CCCC2)n1 | 13.92 |
| CCCC(=O)NCC(=O)NC(c1ccc(Cl)cc1)C(F)(F)F (configuration not stated) | -4.192 |
